# Data reported in PubChem BioAssay AID1159580 (chemical genetic matrix, 2015).
# The campaign covered roughly 5,500 compounds. About 2,000 (36%) were called active. Roughly 18% stayed inconclusive and do not appear here. The list shows a part of the results. A number with no mark means an inactive call. No stated cut-off is given here; in the data, active means normalized growth mostly below about 0.91 (no sharp cut-off); inconclusive means no clear call, values can overlap the other calls; inactive means mostly above about 0.92.
# Assay: chemical genetic growth profiling, strain panel (AID 1159580);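 further: tested at 20 µM; growth read once vehicle control cultures reached saturation at 30 °C; 1 = growth at the plate median or of vehicle wells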
# Conditions: growth OD
smiles,measurement,setting,value
O=C(O)c1cc2ccccc2c(Cc2c(O)c(C(=O)O)cc3ccccc23)c1O,normalized growth,"S. cerevisiae deletion strains, locus YJR043C, strain POL32, stronger effect = lower value",1.01
same,normalized growth,"S. cerevisiae deletion strains, locus YJR066W, strain TOR1, stronger effect = lower value",0.819 (active)
same,normalized growth,"S. cerevisiae deletion strains, locus YKL009W, strain mrt4, stronger effect = lower value",0.989
same,normalized growth,"S. cerevisiae deletion strains, locus YKL068W, stronger effect = lower value",1.01
same,normalized growth,"S. cerevisiae deletion strains, locus YKL085W, strain MDH1 (second series), stronger effect = lower value",1
same,normalized growth,"S. cerevisiae deletion strains, locus YKL085W, strain MDH1, stronger effect = lower value",1
same,normalized growth,"S. cerevisiae deletion strains, locus YKL160W, strain elf1, stronger effect = lower value",1
same,normalized growth,"S. cerevisiae deletion strains, locus YKR001C, strain vps1, stronger effect = lower value",0.966
same,normalized growth,"S. cerevisiae deletion strains, locus YKR026C, strain gcn3, stronger effect = lower value",0.998
same,normalized growth,"S. cerevisiae deletion strains, locus YKR091W, strain srl3, stronger effect = lower value",1
same,normalized growth,"S. cerevisiae deletion strains, locus YLL001W, strain dnm1, stronger effect = lower value",0.996
same,normalized growth,"S. cerevisiae deletion strains, locus YLL026W, stronger effect = lower value",1
same,normalized growth,"S. cerevisiae deletion strains, locus YLL041C, strain sdh2, stronger effect = lower value",0.992
same,normalized growth,"S. cerevisiae deletion strains, locus YLR027C, strain aat2, stronger effect = lower value",0.999
same,normalized growth,"S. cerevisiae deletion strains, locus YLR039C, strain RIC1, stronger effect = lower value",0.996
same,normalized growth,"S. cerevisiae deletion strains, locus YLR058C, strain SHM2, stronger effect = lower value",1
same,normalized growth,"S. cerevisiae deletion strains, locus YLR102C, strain apc9, stronger effect = lower value",0.994
same,normalized growth,"S. cerevisiae deletion strains, locus YLR113W, strain HOG1, stronger effect = lower value",0.847 (active)
same,normalized growth,"S. cerevisiae deletion strains, locus YLR221C, strain rsa3, stronger effect = lower value",0.99
same,normalized growth,"S. cerevisiae deletion strains, locus YLR258W, strain gsy2, stronger effect = lower value",0.996
same,normalized growth,"S. cerevisiae deletion strains, locus YLR262C, strain YPT6 (second series), stronger effect = lower value",1.01
same,normalized growth,"S. cerevisiae deletion strains, locus YLR262C, strain YPT6, stronger effect = lower value",1.07
same,normalized growth,"S. cerevisiae deletion strains, locus YLR268W, strain sec22, stronger effect = lower value",0.993
same,normalized growth,"S. cerevisiae deletion strains, locus YLR320W, strain mms22, stronger effect = lower value",0.991
same,normalized growth,"S. cerevisiae deletion strains, locus YLR330W, strain CHS5, stronger effect = lower value",0.996
same,normalized growth,"S. cerevisiae deletion strains, locus YLR342W, strain FKS1 (second series), stronger effect = lower value",0.972
same,normalized growth,"S. cerevisiae deletion strains, locus YLR342W, strain FKS1, stronger effect = lower value",0.998
same,normalized growth,"S. cerevisiae deletion strains, locus YLR357W, strain rsc2, stronger effect = lower value",0.99
same,normalized growth,"S. cerevisiae deletion strains, locus YLR370C, strain arc18, stronger effect = lower value",1.01
same,normalized growth,"S. cerevisiae deletion strains, locus YLR371W, strain rom2, stronger effect = lower value",0.966
same,normalized growth,"S. cerevisiae deletion strains, locus YLR384C, strain iki3, stronger effect = lower value",0.988
same,normalized growth,"S. cerevisiae deletion strains, locus YLR418C, strain cdc73, stronger effect = lower value",0.93
same,normalized growth,"S. cerevisiae deletion strains, locus YML016C, strain PPZ1, stronger effect = lower value",0.978
same,normalized growth,"S. cerevisiae deletion strains, locus YML032C, strain rad52, stronger effect = lower value",0.994
same,normalized growth,"S. cerevisiae deletion strains, locus YML120C, strain ndi1, stronger effect = lower value",1
same,normalized growth,"S. cerevisiae deletion strains, locus YML124C, strain tub3, stronger effect = lower value",0.994
same,normalized growth,"S. cerevisiae deletion strains, locus YMR058W, strain fet3, stronger effect = lower value",1
same,normalized growth,"S. cerevisiae deletion strains, locus YMR078C, strain ctf18, stronger effect = lower value",0.984
same,normalized growth,"S. cerevisiae deletion strains, locus YMR125W, strain sto1, stronger effect = lower value",1
same,normalized growth,"S. cerevisiae deletion strains, locus YMR129W, stronger effect = lower value",0.997
same,normalized growth,"S. cerevisiae deletion strains, locus YMR205C, strain PFK2, stronger effect = lower value",1.01
same,normalized growth,"S. cerevisiae deletion strains, locus YMR223W, strain ubp8, stronger effect = lower value",1
same,normalized growth,"S. cerevisiae deletion strains, locus YMR231W, strain pep5, stronger effect = lower value",1
same,normalized growth,"S. cerevisiae deletion strains, locus YMR263W, strain SAP30, stronger effect = lower value",0.999
same,normalized growth,"S. cerevisiae deletion strains, locus YMR307W, strain GAS1, stronger effect = lower value",1.1
same,normalized growth,"S. cerevisiae deletion strains, locus YNL067W, strain RPL9B, stronger effect = lower value",1.01
same,normalized growth,"S. cerevisiae deletion strains, locus YNL071W, strain lat1, stronger effect = lower value",0.987
same,normalized growth,"S. cerevisiae deletion strains, locus YNL183C, strain NPR1, stronger effect = lower value",0.829 (active)
same,normalized growth,"S. cerevisiae deletion strains, locus YNL209W, strain ssb2, stronger effect = lower value",1
same,normalized growth,"S. cerevisiae deletion strains, locus YNL233W, strain BNI4, stronger effect = lower value",1.01
same,normalized growth,"S. cerevisiae deletion strains, locus YNL248C, strain rpa49, stronger effect = lower value",0.984
same,normalized growth,"S. cerevisiae deletion strains, locus YNL250W, strain rad50, stronger effect = lower value",1.01
same,normalized growth,"S. cerevisiae deletion strains, locus YNL271C, strain bni1, stronger effect = lower value",1.01
same,normalized growth,"S. cerevisiae deletion strains, locus YNL298W, strain CLA4, stronger effect = lower value",0.983
same,normalized growth,"S. cerevisiae deletion strains, locus YNL307C, strain MCK1, stronger effect = lower value",0.996
same,normalized growth,"S. cerevisiae deletion strains, locus YNL322C, strain KRE1 (second series), stronger effect = lower value",1.02
same,normalized growth,"S. cerevisiae deletion strains, locus YNR049C, strain mso1, stronger effect = lower value",1
same,normalized growth,"S. cerevisiae deletion strains, locus YNR052C, strain pop2, stronger effect = lower value",0.981
same,normalized growth,"S. cerevisiae deletion strains, locus YOL012C, strain htz1",0.665
same,normalized growth,"S. cerevisiae deletion strains, locus YOL147C, strain pex11, stronger effect = lower value",1
same,normalized growth,"S. cerevisiae deletion strains, locus YOR001W, strain rrp6, stronger effect = lower value",1.01
same,normalized growth,"S. cerevisiae deletion strains, locus YOR061W, strain CKA2, stronger effect = lower value",0.984
same,normalized growth,"S. cerevisiae deletion strains, locus YOR069W, strain VPS5, stronger effect = lower value",0.999
same,normalized growth,"S. cerevisiae deletion strains, locus YOR070C, strain gyp1, stronger effect = lower value",1
same,normalized growth,"S. cerevisiae deletion strains, locus YOR080W, strain dia2, stronger effect = lower value",1
same,normalized growth,"S. cerevisiae deletion strains, locus YOR083W, strain WHI5, stronger effect = lower value",1
same,normalized growth,"S. cerevisiae deletion strains, locus YOR106W, strain vam3, stronger effect = lower value",0.976
same,normalized growth,"S. cerevisiae deletion strains, locus YOR136W, strain idh2, stronger effect = lower value",1
same,normalized growth,"S. cerevisiae deletion strains, locus YOR144C, strain elg1, stronger effect = lower value",0.99
same,normalized growth,"S. cerevisiae deletion strains, locus YOR184W, strain ser1, stronger effect = lower value",0.989
same,normalized growth,"S. cerevisiae deletion strains, locus YOR231W, strain MKK1, stronger effect = lower value",0.875
same,normalized growth,"S. cerevisiae deletion strains, locus YOR265W, strain rbl2, stronger effect = lower value",0.991
same,normalized growth,"S. cerevisiae deletion strains, locus YOR270C, strain vph1, stronger effect = lower value",0.974
same,normalized growth,"S. cerevisiae deletion strains, locus YOR290C, strain snf2, stronger effect = lower value",0.989
same,normalized growth,"S. cerevisiae deletion strains, locus YOR316C, strain cot1, stronger effect = lower value",0.997
same,normalized growth,"S. cerevisiae deletion strains, locus YPL051W, strain arl3, stronger effect = lower value",1.01
same,normalized growth,"S. cerevisiae deletion strains, locus YPL055C, strain LGE1, stronger effect = lower value",1
same,normalized growth,"S. cerevisiae deletion strains, locus YPL078C, strain atp4, stronger effect = lower value",1
same,normalized growth,"S. cerevisiae deletion strains, locus YPL106C, strain sse1, stronger effect = lower value",0.964
same,normalized growth,"S. cerevisiae deletion strains, locus YPL240C, strain hsp82, stronger effect = lower value",0.976
same,normalized growth,"S. cerevisiae deletion strains, locus YPL256C, strain CLN2, stronger effect = lower value",0.905
same,normalized growth,"S. cerevisiae deletion strains, locus YPR119W, strain clb2, stronger effect = lower value",0.988
same,normalized growth,"S. cerevisiae deletion strains, locus YPR141C, strain kar3, stronger effect = lower value",1.02
same,normalized growth,"S. cerevisiae deletion strains, locus YPR163C, strain tif3, stronger effect = lower value",0.995
same,normalized growth,"S. cerevisiae deletion strains, locus YPR167C, strain met16, stronger effect = lower value",0.991
same,normalized growth,"S. cerevisiae deletion strains, strain wtn01, stronger effect = lower value",0.985
same,normalized growth,"S. cerevisiae strains, strain wild type, stronger effect = lower value",1
